In PubChem BioAssay (EPA / NIEHS):
Records with an inconclusive call do not appear. Active and inactive are the calls of the source. Rule for the calls: active = hit-call score of the fitted dose curve at least 0.9, where 1 is the maximum; inconclusive = response in the unintended direction; inactive = score below 0.9.

Experiment: Tanguay_ZF_120hpf_BRAI_legacy: (Legacy) Oregon State University Tanguay Lab 120 Hour Post-fertilization zebrafish Assay for Brain Malformation (AID 2283641)
Experimental: Tanguay_ZF_120hpf_legacy is a whole embryo, multiplexed endpoint assay using zebrafish larvae exposed for 120 hours post fertilization on a 96-well plate.Tanguay_ZF_120hpf_BRAI_legacy is one of one assay component(s) measured or calculated from the Tanguay_ZF_120hpf_legacy assay. It is designed to make measurements of zebrafish development as detected with brightfield microscopy of developing zebrafish embryos.Data from the assay component Tanguay_ZF_120hpf_BRAI_legacy was analyzed into 1 assay endpoints. This assay endpoint, Tanguay_ZF_120hpf_BRAI_legacy, was analyzed in the positive analysis fitting direction relative to DMSO as the negative control and baseline of activity. Using a type of morphology reporter, gain-of-signal activity can be used to understand changes in developmentals as they relate to the whole embryo. To generalize the intended target to other relatable targets, this assay endpoint is annotated to the zebrafish development intended target family, where the subfamily is brain morphogenesis.
Zebrafish husbandry: Tropical 5D wild-type adult zebrafish were housed in at an approximate density of 1000 per 100 gallon tank at the Sinnhuber Aquatic Research Laboratory, Oregon State University, Corvallis, OR. Each tank was kept at standard laboratory conditions of 28C on a 14-h light/10-h dark photoperiod in fish water consisting of reverse osmosis water supplemented with a commercially available salt (Instant Ocean). Spawning funnels were placed into the tanks the night prior, and embryos were collected and staged. […] Ten microliters of each row of dilution plate 2 was added to 2 exposure plates. The final DMSO concentration used was 0.64% (vol/vol). Thirty-two embryos were also exposed to 5uM trimethyltin chloride (positive control). Plates were sealed to prevent evaporation and foil covered to reduce light exposure and kept in a 28C incubator. Embryos were statically exposed until 120 hpf. At 24 hpf, embryos were assessed for photomotor response using a custom photomotor response analysis tool (PRAT) and for developmental toxicity endpoints (MO24: mortality at 24 hpf, DP: developmental progression, SM: spontaneous movement, and NC: notochord distortion). At 120 hpf, locomotor activity was measured using Viewpoint Zebralab and assessed for 18 endpoints. Zebrafish acquisition and analysis program (ZAAP), a custom program designed to inventory, acquire, and manage zebrafish data, was used to collect developmental endpoints as either present or absent (i.e., binary responses were recorded). If mortality occurred for an embryo (at either 24 or 120 hpf), the non-mortality endpoints were not measured.

Row | SMILES | AC50 | outcome
1 | CN(C)c1ccc(C(=O)c2ccc(N(C)C)cc2)cc1 | 48.7 µM (active) | 
2 | O=P(OCCCl)(OCCCl)OCCCl |  | inactive
3 | CCCCCOC(=O)c1ccccc1C(=O)OCCCCC |  | inactive
4 | Nc1ccc(Cl)cc1N |  | inactive
5 | CC(C)COC(=O)c1ccccc1C(=O)OCC(C)C |  | inactive
6 | N#CC(Br)Br |  | inactive
7 | Cc1ccc([N+](=O)[O-])cc1 |  | inactive
8 | Cc1ccc(N)c(N)c1 |  | inactive
9 | CCOc1cccc(C2(N3CCN(c4ccccc4)CC3)CCC(C)CC2)c1 (stereo not given) |  | inactive
10 | ClC1=C(Cl)C2(Cl)C3C(Cl)C=CC3C1(Cl)C2(Cl)Cl (stereo not given) |  | inactive
11 | N#CC(Br)(Br)C(N)=O |  | inactive
12 | C[C@]12C=CC3=C4CCC(=O)C=C4CC[C@H]3[C@@H]1CC[C@@H]2O | 27.1 µM (active) | 
13 | CCC[CH2][Sn]([Cl])([CH2]CCC)[CH2]CCC |  | inactive
14 | CN(C)c1ccccc1 |  | inactive
15 | CCOC(=O)[C@]1(c2ccccc2)Oc2ccccc2[C@@H]1N |  | inactive
16 | CCCCC(CC)COC(=O)c1ccc(C(=O)OCC(CC)CCCC)c(C(=O)OCC(CC)CCCC)c1 (stereo not given) |  | inactive
17 | [Cl-].[Cl-].[Hg+2] | 1.22 µM (active) | 
18 | CC(C)(C)OOC(C)(C)CCC(C)(C)OOC(C)(C)C |  | inactive
19 | CO[C@@H]1[C@H](OC(=O)NC(=O)CCl)CC[C@]2(CO2)[C@H]1[C@@]1(C)O[C@@H]1CC=C(C)C |  | inactive
20 | c1ccc2c(c1)-c1cccc3cccc-2c13 |  | inactive

Row | SMILES | AC50 | outcome
21 | CC(C)(O)c1cnn2c(-c3ccc(F)c(-c4c(F)cccc4C#N)c3)cnc2n1 |  | inactive
22 | Oc1ccccc1Cl |  | inactive
23 | COC(=O)c1ccccc1N |  | inactive
24 | CC(C)(C)C(O)(CCc1ccc(Cl)cc1)Cn1cncn1 (stereo not given) |  | inactive
25 | C[N+](C)(C)CC1CO1 (stereo not given) |  | inactive
26 | O=[N+]([O-])C(Br)(CO)CO |  | inactive
27 | CCCCCCCCOC(=O)c1ccc(C(=O)OCCCCCCCC)c(C(=O)OCCCCCCCC)c1 |  | inactive
28 | COC(=O)Nc1nc2ccccc2[nH]1 |  | inactive
29 | ClCCOCCCl |  | inactive
30 | CCCCCCCCn1sccc1=O |  | inactive
31 | O=C(Oc1ccc(Br)cc1)N1CCN2CCC1CC2 |  | inactive
32 | CC(O)CCO (stereo not given) |  | inactive
33 | OCCCBr |  | inactive
34 | c1ccc(N=Nc2ccccc2)cc1 |  | inactive
35 | Brc1ccc(Oc2ccccc2)cc1 |  | inactive
36 | CCCSC(=O)N(CCC)CCC |  | inactive
37 | O=C(Nc1ccccc1)c1ccccc1I |  | inactive
38 | Clc1ccccc1Cl |  | inactive
39 | Cc1ccc(N)cc1 |  | inactive
40 | CCCCOC(=O)c1ccccc1C(=O)OCc1ccccc1 |  | inactive
